LmPK inh: blocks Leishmania mexicana pyruvate kinase activity; purified LmPK, Kinase-Glo ATP luminescence, 1 h; Q27686; AID 1721; 0.37% of 290,000 active; Potency, µM (top dose mostly 57.5 µM), without a hit: at the top dose activity change, negative = inhibition, most hits filed as inhibitors; further: potency means the concentration at half of the fitted maximal effect; on the % scale 0 is the no-effect control and ±100 the full control effect
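Purified LmPK (0.1 nM) with 0.5 mM PEP and 0.1 mM ADP in imidazole buffer pH 7.2 with MgCl2/KCl, 1 h at room temperature. ATP formed was read by luciferase luminescence and normalized to no-enzyme and uninhibited controls.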
CHX counter: counter-screen hit for Shiga toxin inhibitors, cycloheximide; cell reporter, cycloheximide protein synthesis inhibition counterscreen; max response, %; 12% of 300,000 active; in the data active means max response mostly above about 13%, no sharp cut-off; inactive means mostly below about 14%; further: read at 38.3 µM for the half of the compounds with a filed dose; 0% is about no effect
RE007 growth inh: less growth of the S. pombe RE007 Vpr strain; S. pombe RE007 Vpr strain, BacTiter-Glo ATP luminescence, 24 h; Potency, µM (doses to about 92.2 µM), inactives show at the top dose activity change, negative = less growth, usual class: inhibitors; 0.21% of 360,000 active; AID 651644; active means well fitted falling curve with a large enough effect; inconclusive means small, poorly fitted or top-dose-only effect; inactive means no such curve, though single readings can be large or run the other way; further: potency means the concentration at half of the fitted maximal effect; on the % scale 0 is the no-effect control and ±100 the full control effect; nearly all actives have a fitted effect of over 50% in size
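Fission yeast RE007 carrying one integrated HIV-1 vpr copy, seeded at OD 0.01 in PMG+AL medium with 23 nL pinned compound. Grown 24 h at 30 degrees; viability read by BacTiter-Glo luminescence after 5 min.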
FBPA Giardia inh: inhibitors of Giardia lamblia fructose-1,6-bisphosphate aldolase; A8B2U2; purified Giardia FBPA; Potency, µM (titrated, usually from 59.6 µM), without a hit: top-dose activity, negative = inhibition, hits mostly inhibitors; 0.71% of 290,000 active; further: potency means the concentration at half of the fitted maximal effect; on the % scale 0 is the no-effect control and ±100 the full control effect; nearly all actives have a fitted effect of over 55% in size
Target sequence (A8B2U2 whole entry, looked up): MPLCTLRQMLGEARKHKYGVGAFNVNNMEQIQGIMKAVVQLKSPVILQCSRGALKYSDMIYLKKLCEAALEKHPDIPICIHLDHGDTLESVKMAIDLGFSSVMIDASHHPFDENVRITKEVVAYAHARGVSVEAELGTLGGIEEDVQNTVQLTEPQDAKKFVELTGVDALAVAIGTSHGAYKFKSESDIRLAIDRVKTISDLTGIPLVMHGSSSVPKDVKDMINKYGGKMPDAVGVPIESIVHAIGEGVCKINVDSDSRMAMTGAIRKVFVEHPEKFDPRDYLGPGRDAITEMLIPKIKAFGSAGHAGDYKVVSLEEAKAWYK
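Giardia FBPA (40 nM reagent) was preincubated 10 min at RT with compound (up to 57.5 uM final), then substrate plus GAPDH/TPI/NAD/arsenate coupling system with diaphorase/resazurin was added; resorufin fluorescence (525/598 nm) was read after 20 min.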
Shiga toxin inh: Shiga toxin inhibition; inhibition, % at 38.7 µM; Vero cells, Shiga toxin protein synthesis inhibition reporter; 9.2% of 290,000 active; in the data active means inhibition mostly above about 28%, no sharp cut-off; inactive means mostly below about 43%; further: 0% is about no effect
Tb PYK inh: inhibitors of Trypanosoma brucei pyruvate kinase; 0.12% of 410,000 active; Q57TT1; AID 624173; TbPYK enzyme, Kinase-Glo Plus ATP luminescence, 45 min; Potency, µM (titrated, usually from 76.8 µM), for the others: at the highest dose activity, negative = inhibition, most hits filed as inhibitors; further: potency means the concentration at half of the fitted maximal effect; on the % scale 0 is the no-effect control and ±100 the full control effect; nearly all actives have a fitted effect of over 50% in size
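In this concentration-response screen, enzyme-free wells defined baseline while DMSO plates tracked drift. Each reaction combined TbPYK, substrate, compound and 130 uM ADP for 45 min at room temperature. Kinase-Glo Plus luminescence gave the signal.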
* marks the source's active call; other numbers are inactive results; ? = inconclusive; · = not tested or not shown; ! = a repeat was not active; [ ] = another dose, or the depositor's remark. Shown is part of a subset that was picked to be rich in hits. Unless noted, the call rests on the fitted dose curve; in most records, active means well fitted curve in the direction sought with a large enough effect; inconclusive means small, poorly fitted or top-dose-only effect, or another doubt; inactive means no such curve, though single readings can be large; an effect the other way counts as inactive or inconclusive.

SMILES | LmPK inh | CHX counter | RE007 growth inh | FBPA Giardia inh | Shiga toxin inh | Tb PYK inh
COC(=O)c1ccc(-c2ncc[nH]2)cc1 | 2% | 24* | 9% | 1% | 23 | -5%
O=C(Nc1ccc(S(=O)(=O)N2CCCC2)cc1)c1cnccn1 | -1% | 2 | 5% | 4% | 9 | -1%
Cc1cc(-c2n[nH]c(=S)n2Cc2ccccc2)cs1 | ? | -2 | 11% | 11% | 15 | 3.5µM*
Cc1cc(C(=O)Nc2cccc(C)c2C)c2ccccc2n1 | 0% | 0 | 7% | -2% | -6 | 2%
O=C(CCl)Nc1cn(-c2ccccc2)nc1-c1ccc(F)cc1 | 1% | 24* | -11% | -3% | 19 | 0%
O=C(COc1ccc(Cl)cc1)Nc1ncc([N+](=O)[O-])s1 | -5% | 48* | 5% | 4% | 147* | 4%
CCCOC1(C(F)(F)F)NC(=O)N(c2ccc(Cl)cc2)C1=O (configuration not stated) | · | · | · | · | · | 0%
Fc1ccc(NC(=S)NCCN2CCOCC2)cc1 | 5% | 9 | 5% | 1% | -6 | 10%
CCCn1c2ccccc2c2cnn(CC(=O)NCCCN3C(C)CCCC3C)c(=O)c21 (configuration not stated) | 1% | -3 | 0% | · | -2 | 1%
O=C(Cc1ccc(Br)cc1)Nc1ncc([N+](=O)[O-])s1 | 8% | 68* | -14% | 1% | 96* | -7%
c1ccc2[nH]c(-c3ccncc3)nc2c1 | -23% | 19* | -1% | 0% | 68* | 4%
S=C(Nc1ccc(-c2nc3ccccc3[nH]2)cc1)Nc1cccnc1 | 0% | 61* | -28% | -4% | 66* | -16%
COc1ccc(CSCCc2n[nH]c(=S)n2-c2ccccc2)cc1 | -3% | 10 | 12% | 4% | -4 | 3.2µM*
COc1cc(OC)cc(C(=O)OCC(=O)NC2CCCCCCC2)c1 | · | · | 20% | · | · | -1%
CSc1cccc(NC(=O)N2CCN(c3cc(-c4noc(C)n4)ccc3C)CC2)c1 | · | · | · | · | · | -3%
COc1ccc(N/N=C/c2c(C(=O)O)ccc3ccccc23)cc1 | 1% | 22* | -6% | -11% | 27* | 13%
CC(CCc1ccccc1)NC(=O)C(Cc1ccccc1)NC(N)=O (configuration not stated) | 1% | -3 | 2% | 6% | -5 | 2%
Cc1ccc2c(c1)c1c(n2C)-c2[nH]ncc2CC1 | 4% | 15* | 20µM* | 0% | 78* | 0%
CC(NC(=O)c1ccc2nc(Cc3cccc(Cl)c3)oc2c1)c1ccncn1 (configuration not stated) | · | · | 17% | · | · | -12%
COc1ccc(-c2nn(-c3ccccc3)cc2/C=N/Nc2ccc(Cl)c(C(=O)O)c2)cc1OC | 8% | 19* | -6% | -3% | 72* | -4%
COc1ccc(-n2c(COc3ccc(C)cc3)n[nH]c2=S)cc1 | -12% | -1 | 4% | ? | -24 | ?
O=C(Cc1ccc(Cl)cc1)Nc1ncc([N+](=O)[O-])s1 | -6% | 43* | -11% | 0% | 67* | 2%
S=C(NCCN1CCOCC1)Nc1ccc(-c2nc3ccccc3[nH]2)cc1 | 4% | 28* | -12% | -11% | 177* | 7%
COc1ccc(NC(=O)Nc2cc(F)ccc2C)cc1 | -1% | 4 | 3% | -6% | 25 | -1%
CCOC(=O)c1cccc(NC(=O)CCn2nc(C)c3c(C)n(-c4ccccc4)nc3c2=O)c1 | · | · | · | · | · | -4%
SMILES | LmPK inh | CHX counter | RE007 growth inh | FBPA Giardia inh | Shiga toxin inh | Tb PYK inh
O=C(/C=C/Nc1ccccc1C(F)(F)F)c1ccco1 | -27% | 44* | -20% | -14% | 59* | 2%
CS(=O)(=O)N(CC(=O)NC1CC2CCC1C2)c1ccc(Oc2ccccc2)cc1 (configuration not stated) | -5% | 15* | 10% | -7% | 38 | -15%
COc1ccccc1CN=C1Nc2ccccc2CS1 | -4% | 30* | -4% | -1% | 82* | -4%
COc1c(O)cc2c(c1O)C1OC(CO)C(O)[C@H](O)[C@H]1OC2=O (some centres not stated) | · | · | · | 2% | · | ·
COC(=O)c1n[nH]n(-c2ccccc2)c1=O | · | · | · | · | · | -3%
Oc1ccc(Cl)cc1 | · | · | -3%[18.4 µM] | 5% | · | -4%
CCOc1ccccc1CNC(=O)CN1C(=O)CCCc2ccccc21 | · | · | · | · | · | 5%[15.4 µM]
O=C(Nc1cccc2cccnc12)c1ccc2c(c1)OCCO2 | -4% | 67* | -24% | 0% | 115* | 4%
CCCN=C1N(C)C[C@@H]2[C@@H]3C(=O)N(C)C(=O)[C@@H]3[C@](C)(C(=O)OC)N12 | · | · | 7% | · | · | 3%
O=C(O)c1cccc(N/N=C/c2cccc3ccccc23)c1 | 4% | 74* | 2% | 3% | 165* | -9%
CCCCCCCCCCCCCCC(O)C[N+](C)(CCO)CCO (configuration not stated) | · | · | 32µM* | · | · | -1%
Cn1c(=O)[nH]c(=O)c2c1[nH]c(=S)n2Cc1ccc(Cl)cc1 | ? | 0 | · | ? | -2 | 5.6µM*
CN(CC(=O)Nc1ccc(F)cc1)C(=O)c1cc(-c2cccs2)nn1-c1ccccc1 | · | · | -8% | · | · | -6%
O=C(Nc1ccccc1Cl)Oc1ccc(-c2ccccc2)cc1 | -1% | 18* | -21% | -1% | 36 | -1%
COc1ccc(OC)c(S(=O)(=O)NC(=O)C2(C)CCN2C(=O)CC2CCCC2)c1 (configuration not stated) | · | · | 4% | · | · | 1%
COc1ccc(CNc2ncncc2-c2ccc3c(c2)OCO3)c(OC)c1 | · | · | · | -1% | · | ·
COCCCNC(=O)COC(=O)c1ccc(-c2nc3ccccc3s2)s1 | -8% | 47* | -2% | 3% | 76* | 1%
CNC(=O)Nc1ccc(Cl)cc1 | -1% | 21* | 20% | 6% | 18 | -4%
O=S(=O)(c1ccc(-c2nnco2)cc1)N1CCCCC1 | 7% | -3 | -4% | -3% | -5 | -6%
Cc1cc(Nc2ccccc2C)n2nc(Cc3ccc(Cl)cc3)nc2n1 | · | · | · | · | · | 0%
Cc1nc(COC(=O)c2ccc(CO)cc2)cs1 | 0% | 4 | -19% | 8% | 21 | -6%
CC(=O)n1cc(/C=N/NC(=O)c2ccc(Cl)cc2)c2ccccc21 | 1% | 41* | 3% | 6% | 61* | -12%
O=C(N/N=C/c1c(O)n(-c2ccccc2)c(=O)[nH]c1=O)c1ccncc1 | -5% | 8 | -9% | 0% | 19 | 3%
Cc1cc(-c2nc(-c3ccc(C(C)(C)C)cc3)no2)no1 | -5% | 39* | 8% | 0% | 53* | -1%
COc1cc(/C=N/NC(=O)Nc2cccc3nsnc23)cc(OC)c1OC | -3% | -2 | 5% | 0% | 17 | -8%
Cc1ccc(-c2cc3c(n2-c2ccc(C(=O)O)cc2)CCCC3=O)cc1 | 4% | 19* | -15% | 3% | 64* | -9%
O=C(O)c1nc(=O)[nH]c(=O)[nH]1 | · | · | · | · | · | 0%
CC(=O)c1ccc(NC(=O)Nc2ccncc2)cc1 | 6% | 28* | 27% | 0% | 57* | 0%
c1cncc(-c2nc3ccccc3[nH]2)c1 | -9% | 37*! | 4% | -25% | 71*! | 5%
CCn1c2ccccc2c2n[nH]c(=S)nc21 | -11% | -4 | 38% | 7% | -2 | -26%

Screening results from PubChem BioAssay.
